# The list is not random: actives were taken first. Their share in the collection is about 19%.
# IL1B secr inh: qHTS for Inhibitors of Inflammasome Signaling: IL-1-beta AlphaLISA Primary Screen | THP-1 LPS/ATP IL-1B secretion, AlphaLISA, 16 h; hits give low values | 4.7% of 360,000 active | activity change, % at 57.5 µM; in the data active = activity change below about -50%; inconclusive = mostly about -30% to -49%
#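 Secreted IL-1B measured by AlphaLISA bead assay after 16 h compound exposure of THP-1 cells; compounds (final up to 57.5 uM) added 1 h before LPS (250 ng/mL) and ATP (1.25 mM) stimulation; lower signal means less secretion.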
# DT40 TDP1 CPT: qHTS for Inhibitors of human tyrosyl-DNA phosphodiesterase 1 (TDP1): qHTS in cells in presence of CPT | chicken DT40 Tdp1-/-;hTDP1 cells + 20 nM CPT, ATP luminescence, 48 h | Potency, µM (titrated, usually from 46.2 µM), inactives show top-dose activity change, negative = growth inhibition, usual class: inhibitors | 12% of 420,000 active | AID 686979, 2013; also: potency is read from the fitted curve at half-maximal effect; nearly all actives have a fitted effect of over 55% in size
#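 Chicken DT40 Tdp1-/- cells stably complemented with human TDP1 were seeded at 400 cells/well in medium containing 20 nM camptothecin, exposed to pin-transferred compounds, and grown at 37 °C for at least 48 hr. Viability was read as ATP luminescence.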
# HT1080NT lethal: qHTS for induction of synthetic lethality in tumor cells producing 2HG: qHTS for the HT-1080-NT fibrosarcoma cell line; HT-1080-NT fibrosarcoma viability, CellTiter-Glo ATP luminescence, 48 h; Potency, µM (doses to about 46.1 µM), inactives show at the top dose activity, negative = less viability, hits mostly cytotoxic; 1.6% of 360,000 active; AID 686970, 2013;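 also: NT is the 2HG producing partner of a matched IDH1 knockdown line; potency is read from the fitted curve at half-maximal effect; 0% = DMSO-treated cells and -100% = media-only wells without cells; nearly all actives have a fitted effect of over 55% in size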
#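 HT-1080-NT fibrosarcoma cells (2HG-overproducing), 750 cells/well in RPMI with 5% FBS, dosed after 2 h and incubated 48 h at 37C. CellTiter-Glo luminescence normalized to DMSO and no-cell wells; concentration-response curves fitted and classed.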
# DT40 TDP1 no CPT: qHTS for Inhibitors of human tyrosyl-DNA phosphodiesterase 1 (TDP1): qHTS in cells in absence of CPT; DT40 Tdp1-/- hTDP1 cells, no CPT, ATP luminescence, 48 h; 15% of 420,000 active; AID 686978, 2013; Potency, µM (highest dose often 46.2 µM), for inactives: top-dose activity change, negative = growth inhibition, most hits filed as inhibitors; also: potency is read from the fitted curve at half-maximal effect; nearly all actives have a fitted effect of over 55% in size
#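 DT40 Tdp1-/-;hTDP1 cells, no CPT (DMSO vehicle only), 400 cells/well; compounds pin-transferred; ≥48 hr, 37 °C; CellTiter-Glo 30 min RT dark, luminescence read.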
# HT1080 IDH1KD tx: qHTS for induction of synthetic lethality in tumor cells producing 2HG: qHTS for the HT-1080-IDH1KD cell line | HT-1080 IDH1 knockdown viability, ATP luminescence, 48 h | Potency, µM (doses to about 46.1 µM), for the others: top-dose activity, negative = toxicity, usual class: cytotoxic | 2% of 360,000 active;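 also: potency is read from the fitted curve at half-maximal effect; 0% = DMSO wells and -100% = cell-free medium wells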
#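 % activity derives from luminescence (CellTiter-Glo), normalised to DMSO and no-cell wells. HT-1080-IDH1KD cells, 750/well, had 48 h compound exposure at 37 °C.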
# Active calls of the source: *; ? = inconclusive; . = no result given; [ ] = another dose, or the depositor's remark. Unless noted, calls follow the shape of the dose curve; as a rule, active = well fitted curve in the direction sought with a large enough effect; inconclusive = small, poorly fitted or top-dose-only effect, or another doubt; inactive = no such curve, though single readings can be large; an effect the other way counts as inactive or inconclusive. Unless noted, % is scaled to controls: 0 for no effect and ±100 for the full control effect.
SMILES,IL1B secr inh,DT40 TDP1 CPT,HT1080NT lethal,DT40 TDP1 no CPT,HT1080 IDH1KD tx
COc1cc(OC)c(/C=N/NC(=O)c2ccc(NC(C)=O)cc2)cc1Br,-2.8,11.9%,23.9%,-14.9%,19.4%
CCn1cc2nc(SCC(=O)Nc3ccc(F)cc3F)n(Cc3ccccc3)c(=O)c2n1,-8.7,23.1µM*,4.9%,?,-4.9%
Cc1ccccc1Cn1c(=O)n(Cc2ccc(Cl)cc2)c(=O)c2cccnc21,.,14.6µM*,.,16.4µM*,.
CCCC(=O)Nc1ccc2c(c1)nc(CCN1CCN(c3ccccn3)CC1)n2C,11.5,1.0%,19.6%,-11.8%,7.3%
COc1cc2oc(=O)cc(-c3ccc(-c4ccc(F)c(Cl)c4)cc3)c2c(OC)c1OC,23.9,18.4µM*,0.5%,14.6µM*,0.0%
COc1ccc(C(=O)OC2CC3CC[C@H](C2)N3C(C)=O)cc1OC (stereo partly drawn),.,3.5%[9.04 µM],.,-4.6%[9.04 µM],.
O=Cc1ccc(-c2ccc(C(=O)O)cc2)o1,-3.7,-13.4%,-1.0%,12.9%,7.3%
C(=Cc1c[nH]c2ccccc12)c1nccc2ccccc12,-82.0*,?,?,?,?
O=C(Cc1c(Cl)cccc1Cl)Nc1ccncc1Cl,22.1,?,2.5%,?,-0.2%
COC(=O)CSc1nc(C)cc(C(F)(F)F)c1C#N,-10.2,-5.3%,0.4%,-14.4%,2.5%
NCCCn1c(C(=O)c2ccc(Cl)cc2)c2ccc([N+](=O)[O-])cc2[n+]1[O-],-60.1*,4.11µM*,-23.1%,4.11µM*,-28.6%
CC1(C)OC(C)(C)/C(=C/Nc2ccc(O)cc2)C1=O,14.1,?,6.8%,23.1µM*,10.6%
CC(NC(=O)CSc1n[nH]c(-c2ccccc2)n1)c1nc2ccccc2n1C (stereo not drawn),.,0.5%,.,-4.7%,.
CCN(CC)S(=O)(=O)c1ccc(N2CCCC2)c(NC(=O)Cc2ccccc2)c1,0.0,?,-1.9%,14.6µM*,9.2%
COc1cc(-c2c(-c3ccc4c(c3)OCO4)noc2-c2ccsc2)ccc1F,-16.5,?,-5.3%,?,4.8%
CC(=O)c1ccc(N2CCN(C(=O)/C=C/c3ccc4ccccc4n3)CC2)cc1,52.7,?,7.0%,14.6µM*,2.2%
Cc1ccc(-n2cc(C(=O)Oc3cccc(C)c3)c3ccccc3c2=O)cc1,.,-4.3%,.,-1.0%,.
COc1ccc(CCSc2nnc(C3CCCCC3)n2N)cc1,-7.3,?,-3.4%,11.6µM*,-5.2%
COc1ccc2nc(NC(=O)CC3Oc4ccccc4NC3=O)sc2c1 (stereo not drawn),38.4,-19.2%,?,-19.2%,-11.0%
Cc1ccc(C(=O)N2CC(C)SC2=Nc2cccc(S(=O)(=O)N(C)C)c2)cc1 (stereo not drawn),13.4,29.1µM*,-1.7%,?,-11.5%
O=C1/C(=C\c2ccccc2)CN(C(=O)CCN2CCCCC2)C/C1=C/c1ccccc1,-67.1*,1.3µM*,?,1.46µM*,2.91µM*
CCOC(=O)C1=CCC2C(=O)N(C)C(=O)C12 (stereo not drawn),21.8,3.5%,12.7%,1.7%,9.9%
COc1ccc(NC(=O)c2c(Nc3ccccc3)sc(C(=O)c3ccc(F)cc3)c2N)cc1,-0.1,2.31µM*,?,2.06µM*,?
Cc1ccccc1-c1noc(-c2cc3ccccc3oc2=O)n1,.,-7.5%,.,?,.
Cc1ccc2nc(N(CCCN(C)C)C(=O)c3cc4ccccc4oc3=O)sc2c1,-51.3*,-20.6%,-2.5%,?,-2.7%
SMILES,IL1B secr inh,DT40 TDP1 CPT,HT1080NT lethal,DT40 TDP1 no CPT,HT1080 IDH1KD tx
CCc1ccc(S(=O)(=O)c2nnn3c2nc(NC2CCCCCC2)c2sccc23)cc1,.,?,.,16.4µM*,.
CC(=O)c1c(-c2ccccc2)[nH]c2ccccc12,-6.6,13µM*,?,13µM*,?
Cc1c(Cl)cccc1N/C(SCC(=O)N1CCCCCC1)=C(/C#N)c1nc2ccccc2s1,-93.5*,11.6µM*,0.6%,11.6µM*,-26.2%
CNC(=O)c1ccccc1NC(=O)c1cccc(S(=O)(=O)N2CCC(C)CC2)c1,-3.5,20.6µM*,-9.2%,16.4µM*,-11.0%
CCC(=O)Oc1c(Sc2ccc(Cl)cc2)c(C)nn1-c1ccccc1,.,?,.,0.517µM*,.
CCCCCCNC(=O)c1c(O)c2ccccc2[nH]c1=O,-26.1,?,15.0%,13µM*,12.7%
CCOC(=O)/C=c1\s/c(=C\c2ccc(C#N)cc2)c(=O)n1CC(=O)NCc1ccco1,0.0,17.9%,7.4%,-12.5%,5.2%
COc1ccc(Br)cc1S(=O)(=O)NNC(=O)c1c(C)nc2ccccn12,39.2,-3.2%,-2.9%,?,10.7%
C=CC[C@@H](CC(=O)N[C@H](CO)Cc1ccccc1)C(=O)N[C@@H](COC(=O)[C@H](CC=C)CC(=O)OC(C)(C)C)Cc1ccccc1,-17.4,20.6µM*,-15.6%,23.1µM*,-11.8%
COc1ccc(-n2cc(CNCc3cccnc3)c(-c3cccc(F)c3)n2)cc1,?,?,-15.4%,?,?
Cc1cc(C)cc(NC(=O)Cn2c(=O)n(Cc3ccco3)c(=O)c3oc4ccccc4c32)c1,.,?,.,-34.0%,.
COc1ccccc1NC(=O)Nc1ccc(C(=O)N2CCCCC2)cc1,?,?,?,20.6µM*,?
CC(=O)c1ccc(-c2cc(F)cc3c2OC(CNC(=O)c2ccc[n+]([O-])c2)C3)s1 (stereo not drawn),.,0.6%,.,-10.4%,.
Cn1cc(/C=N/Nc2ccccc2)c2ccccc21,49.3,?,-4.3%,?,?
COc1ccc(-c2noc(CN(C(=O)c3ccoc3C)C(C)C)n2)cc1,-10.7,-25.8%,-1.9%,?,4.8%
CC(C)C(=O)Nc1ccc(C(=O)N/N=C/c2cc(Br)cc(Br)c2O)cc1,140.9,7.31µM*,?,13µM*,?
CCCC1NC(=O)c2cc3ccccc3cc2-n2c1nc1cc(F)ccc1c2=O (stereo not drawn),6.8,?,-21.4%,20.6µM*,?
COc1ccc(CS(=O)(=O)/C(Cl)=C(/Cl)C(=O)Nc2ccc(OC)nc2)cc1,-120.4*,0.581µM*,23.1µM*,0.581µM*,8.2µM*
C=C(C)C(=O)Nc1ccc2c(c1)OCCOCCOCCO2,-4.4,3.7%,18.2%,-7.3%,13.0%

# Screens as filed in PubChem.
